Laboratory results published in the supplement of paper PMC6897291.

Key:
U-2932 [1] = assay: growth inhibition by drug alone (1 - RLU/untreated control) (fraction); higher = stronger inhibition; conditions: 177Lu-lilotomab satetraxetan 0 ug/ml
In short: (§1)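 RIVA or U-2932 cells, untreated or pretreated 18 h with a radiolabelled anti-CD37 antibody conjugate (~600 MBq/mg; 0.5 µg/ml RIVA, 1 µg/ml U-2932), were washed and seeded at 3,000 cells/well on plates pre-printed with the Selleck Cambridge Cancer Compound library. Doses were 10/100 nM (RIVA) or 10/1,000 nM (U-2932). RealTime-Glo luminescence was read daily from day 3 after 1 h at 37°C. Growth inhibition is 1 − RLU/mean of 48 untreated no-drug wells per plate.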

RIVA [2] = assay: as above; conditions: 177Lu-lilotomab satetraxetan 0 ug/ml
In short: as §1

U-2932 [3] = assay: growth inhibition by drug plus 177Lu-lilotomab satetraxetan (1 - RLU/untreated control) (fraction); higher = stronger inhibition; conditions: 177Lu-lilotomab satetraxetan 1 ug/ml
In short: as §1

RIVA [4] = assay: as above; conditions: 177Lu-lilotomab satetraxetan 0.5 ug/ml
In short: as §1

SMILES | growth inhibition by drug alone (U-2932 [1]; 10 nM, time (day): 3) | growth inhibition by drug alone (U-2932 [1]; 10 nM, time (day): 4) | growth inhibition by drug alone (U-2932 [1]; 10 nM, time (day): 5) | growth inhibition by drug alone (U-2932 [1]; 10 nM, time (day): 6) | growth inhibition by drug alone (U-2932 [1]; 1000 nM, time (day): 3) | growth inhibition by drug alone (U-2932 [1]; 1000 nM, time (day): 4) | growth inhibition by drug alone (U-2932 [1]; 1000 nM, time (day): 5) | growth inhibition by drug alone (U-2932 [1]; 1000 nM, time (day): 6) | growth inhibition by drug alone (RIVA [2]; 10 nM, time (day): 3) | growth inhibition by drug alone (RIVA [2]; 10 nM, time (day): 4) | growth inhibition by drug alone (RIVA [2]; 10 nM, time (day): 5) | growth inhibition by drug alone (RIVA [2]; 10 nM, time (day): 6) | growth inhibition by drug alone (RIVA [2]; 100 nM, time (day): 3) | growth inhibition by drug alone (RIVA [2]; 100 nM, time (day): 4) | growth inhibition by drug alone (RIVA [2]; 100 nM, time (day): 5) | growth inhibition by drug alone (RIVA [2]; 100 nM, time (day): 6) | growth inhibition by drug plus 177Lu-lilotomab satetraxetan (U-2932 [3]; 10 nM, time (day): 3) | growth inhibition by drug plus 177Lu-lilotomab satetraxetan (U-2932 [3]; 10 nM, time (day): 4) | growth inhibition by drug plus 177Lu-lilotomab satetraxetan (U-2932 [3]; 10 nM, time (day): 5) | growth inhibition by drug plus 177Lu-lilotomab satetraxetan (U-2932 [3]; 10 nM, time (day): 6) | growth inhibition by drug plus 177Lu-lilotomab satetraxetan (U-2932 [3]; 1000 nM, time (day): 3) | growth inhibition by drug plus 177Lu-lilotomab satetraxetan (U-2932 [3]; 1000 nM, time (day): 4) | growth inhibition by drug plus 177Lu-lilotomab satetraxetan (U-2932 [3]; 1000 nM, time (day): 5) | growth inhibition by drug plus 177Lu-lilotomab satetraxetan (U-2932 [3]; 1000 nM, time (day): 6) | growth inhibition by drug plus 177Lu-lilotomab satetraxetan (RIVA [4]; 10 nM, time (day): 3) | growth inhibition by drug plus 177Lu-lilotomab satetraxetan (RIVA [4]; 10 nM, time (day): 4) | growth inhibition by drug plus 177Lu-lilotomab satetraxetan (RIVA [4]; 10 nM, time (day): 5) | growth inhibition by drug plus 177Lu-lilotomab satetraxetan (RIVA [4]; 10 nM, time (day): 6) | growth inhibition by drug plus 177Lu-lilotomab satetraxetan (RIVA [4]; 100 nM, time (day): 3) | growth inhibition by drug plus 177Lu-lilotomab satetraxetan (RIVA [4]; 100 nM, time (day): 4) | growth inhibition by drug plus 177Lu-lilotomab satetraxetan (RIVA [4]; 100 nM, time (day): 5) | growth inhibition by drug plus 177Lu-lilotomab satetraxetan (RIVA [4]; 100 nM, time (day): 6)
COc1c(C)c2c(c(O)c1C/C=C(\C)CCC(=O)O)C(=O)OC2 [Mycophenolic (Mycophenolate)] | 0.183 | 0.162 | 0.104 | 0.147 | 0.779 | 0.83 | 0.78 | 0.716 | 0.102 | 0.108 | 0.06 | -0.0787 | 0.409 | 0.362 | 0.284 | 0.202 | 0.128 | 0.131 | 0.191 | 0.311 | 0.759 | 0.81 | 0.733 | 0.662 | 0.534 | 0.601 | 0.625 | 0.635 | 0.712 | 0.719 | 0.736 | 0.739
CCC1=C[C@@H]2CN(C1)Cc1c([nH]c3ccccc13)[C@@](C(=O)OC)(c1cc3c(cc1OC)N(C)[C@H]1[C@@](O)(C(=O)OC)[C@H](OC(C)=O)[C@]4(CC)C=CCN5CC[C@]31[C@@H]54)C2 [Vinorelbine (Navelbine)] | 0.571 | 0.587 | 0.595 | 0.614 | 0.971 | 0.976 | 0.98 | 0.983 | 0.907 | 0.914 | 0.922 | 0.926 | 0.949 | 0.964 | 0.968 | 0.972 | 0.489 | 0.544 | 0.598 | 0.621 | 0.975 | 0.98 | 0.983 | 0.988 | 0.928 | 0.949 | 0.961 | 0.969 | 0.967 | 0.978 | 0.982 | 0.987
Cc1ccc([C@@H]2O[C@H](CO)[C@@H](O)[C@H](O)[C@H]2O)cc1Cc1ccc(-c2ccc(F)cc2)s1 [Canagliflozin] | -0.0178 | -0.0268 | -0.0429 | 0.0177 | -0.0399 | 0.00599 | -0.0361 | -0.0715 | -0.0859 | -0.106 | -0.126 | -0.215 | 0.00364 | -0.0271 | -0.0583 | -0.103 | 0.00296 | 0.0208 | 0.0301 | 0.162 | -0.0686 | 0.0117 | 0.0289 | 0.0944 | 0.342 | 0.476 | 0.499 | 0.519 | 0.383 | 0.437 | 0.439 | 0.418
COC(=O)Nc1ccc(-c2nc(N3CCOCC3)c3cnn(C4CCN(C(=O)OC)CC4)c3n2)cc1 | 0.122 | 0.107 | 0.0346 | -0.00417 | 0.454 | 0.381 | 0.375 | 0.388 | 0.0376 | 0.1 | 0.0593 | -0.105 | 0.0485 | 0.0181 | 0.033 | 0.00434 | 0.113 | 0.147 | 0.233 | 0.252 | 0.395 | 0.315 | 0.348 | 0.433 | 0.624 | 0.663 | 0.677 | 0.664 | 0.468 | 0.537 | 0.55 | 0.563
Nc1[nH]nc2nnc(-c3c(-c4ccccc4)nn4ccccc34)cc12 | 0.0936 | 0.109 | 0.0192 | -0.0741 | 0.0442 | 0.0356 | -0.0414 | -0.0395 | 0.0237 | 0.104 | 0.0531 | -0.13 | -0.0641 | 0.0167 | 0.00135 | -0.0876 | 0.135 | 0.17 | 0.238 | 0.275 | 0.0922 | 0.143 | 0.19 | 0.259 | 0.592 | 0.635 | 0.657 | 0.652 | 0.357 | 0.48 | 0.493 | 0.495
CC(C)(C)c1cc(NC(=O)Nc2ccc(-c3cn4c(n3)sc3cc(OCCN5CCOCC5)ccc34)cc2)no1 [Quizartinib (AC220)] | 0.0329 | -0.0112 | -0.0203 | 0.0321 | -0.0933 | -0.0955 | -0.0983 | 0.0473 | -0.0494 | -0.0577 | -0.051 | -0.0533 | -0.339 | -0.307 | -0.369 | -0.46 | 0.0106 | 0.0631 | 0.109 | 0.208 | -0.105 | -0.0657 | -0.0306 | 0.182 | 0.463 | 0.533 | 0.557 | 0.567 | 0.27 | 0.368 | 0.377 | 0.391
